Results as given in PubChem BioAssay.
A number with no mark means an inactive call. For some assays here: Entries with a potency or affinity are not part of this list. Calls of active or inactive are those of the source. Unless noted, the rule behind the calls is not given here.

Assays:
[1] = antimalarial activity against Dd2 strain (AID 2302;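 active = growth inhibition above 50% at the single 2 µM test dose, taken to imply half-maximal potency below 2 µM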;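 note: 0% = DMSO untreated growth and 100% = chloroquine plus artemisinin killed control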); conditions: P. falciparum Dd2 in RBCs, LDH growth readout, 72 h; at 2 µM; stronger effect = higher value
[2] = HepG2 cytotoxicity, primary screen, cytotoxicity control for P. falciparum antimalarial project, cell-based, ATP luminescence (AID 2303;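 active = inhibition above 50%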;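 note: 0% = DMSO wells and 100% = digitonin-killed cells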); conditions: HepG2 viability, 24-48 h, at 10 µM, stronger effect = higher value
[3] = target: L-lactate dehydrogenase (Plasmodium falciparum (isolate CDC / Honduras)) (UniProt Q27743); experiment: PfLDH activity inhibition – cell lysate, 3D7 strain, counter-screen for P. falciparum growth inhibition project (AID 2304);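 note: 0% = vehicle and 100% = reference inhibitor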; conditions: P. falciparum 3D7 crude extract, LDH APAD/NBT absorbance; at 2 µM; stronger effect = higher value
[4] = inhibition of 3D7 malaria parasite growth – strain 3D7 (AID 2306);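 note: 0% = DMSO wells and 100% = chloroquine plus artemisinin control wells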; conditions: P. falciparum 3D7 erythrocytic growth, LDH absorbance, 72 h; at 2 µM; stronger effect = higher value
[5] = target: Calcium-dependent protein kinase 1 (Plasmodium falciparum (isolate 3D7)) (UniProt P62344); experiment: PfCDPK1 kinase inhibitors, biochemical, TCAMS library (AID 1159585; cut-off not given, nearly all actives have IC50 up to about 0.98 µM;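 note: inhibitors leave more ATP so luminescence rises with inhibition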); conditions: recombinant PfCDPK1, Kinase-Glo ATP depletion luminescence
[6] = target: Plasmodium falciparum protein kinase 6 (PK6, PF3D7_1337100) (UniProt Q8IDW1); experiment: PfPK6 kinase inhibitors, biochemical, TCAMS library (AID 1159586); conditions: recombinant PfPK6, Kinase-Glo ATP depletion luminescence
[7] = target: Protein kinase 7 (PK7), Plasmodium falciparum 3D7 (PF3D7_0213400) (UniProt Q7YTF7); experiment: inhibition of Plasmodium PK7 catalytic activity – biochemical, TCAMS antimalarial set, Kinase-Glo luminescence (AID 1159587); conditions: recombinant PfPK7, Kinase-Glo ATP depletion luminescence
[8] = target: Calcium-dependent protein kinase 4 (Plasmodium falciparum (isolate 3D7)) (UniProt Q8IBS5); experiment: PfCDPK4 kinase inhibitors, biochemical, TCAMS library (AID 1159588; cut-off not given, nearly all actives have IC50 up to about 0.91 µM); conditions: recombinant PfCDPK4, Kinase-Glo ATP depletion luminescence
Calcium-dependent protein kinase 4 (Plasmodium falciparum (isolate 3D7)), sequence (Q8IBS5 whole entry, looked up): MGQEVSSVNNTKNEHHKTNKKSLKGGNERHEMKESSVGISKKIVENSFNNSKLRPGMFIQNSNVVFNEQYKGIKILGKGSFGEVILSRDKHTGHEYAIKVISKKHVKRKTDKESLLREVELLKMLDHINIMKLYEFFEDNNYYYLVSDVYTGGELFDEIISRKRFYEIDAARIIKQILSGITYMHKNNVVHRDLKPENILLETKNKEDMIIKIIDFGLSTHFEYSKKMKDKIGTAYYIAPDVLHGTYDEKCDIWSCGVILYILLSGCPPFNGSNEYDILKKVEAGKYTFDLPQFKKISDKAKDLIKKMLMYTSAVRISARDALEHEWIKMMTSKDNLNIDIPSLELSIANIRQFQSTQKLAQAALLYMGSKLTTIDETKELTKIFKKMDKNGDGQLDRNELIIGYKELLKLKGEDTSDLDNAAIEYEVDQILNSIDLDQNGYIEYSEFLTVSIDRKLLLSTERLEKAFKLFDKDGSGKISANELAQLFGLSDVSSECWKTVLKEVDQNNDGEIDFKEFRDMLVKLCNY

L-lactate dehydrogenase (Plasmodium falciparum (isolate CDC / Honduras)), sequence (Q27743 whole entry, looked up): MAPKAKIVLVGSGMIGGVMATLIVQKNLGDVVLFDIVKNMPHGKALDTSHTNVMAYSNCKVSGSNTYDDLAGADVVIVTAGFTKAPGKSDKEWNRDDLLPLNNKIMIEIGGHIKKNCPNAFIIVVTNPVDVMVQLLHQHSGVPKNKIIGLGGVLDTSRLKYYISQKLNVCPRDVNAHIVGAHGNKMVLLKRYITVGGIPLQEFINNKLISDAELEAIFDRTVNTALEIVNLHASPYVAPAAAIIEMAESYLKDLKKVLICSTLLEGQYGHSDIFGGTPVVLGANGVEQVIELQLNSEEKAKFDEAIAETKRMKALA
Protein kinase 7 (PK7), Plasmodium falciparum 3D7 (PF3D7_0213400), sequence (Q7YTF7 1-343): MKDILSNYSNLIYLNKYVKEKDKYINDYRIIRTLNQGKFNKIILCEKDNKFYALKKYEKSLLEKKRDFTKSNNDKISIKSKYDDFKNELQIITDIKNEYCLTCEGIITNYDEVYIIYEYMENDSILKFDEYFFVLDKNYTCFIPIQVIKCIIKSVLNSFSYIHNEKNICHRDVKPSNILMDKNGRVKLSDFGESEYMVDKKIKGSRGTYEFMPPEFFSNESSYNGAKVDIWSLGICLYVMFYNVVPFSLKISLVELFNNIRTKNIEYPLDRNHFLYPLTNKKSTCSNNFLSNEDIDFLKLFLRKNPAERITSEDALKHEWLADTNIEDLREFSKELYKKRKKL
Plasmodium falciparum protein kinase 6 (PK6, PF3D7_1337100), sequence (Q8IDW1 1-305): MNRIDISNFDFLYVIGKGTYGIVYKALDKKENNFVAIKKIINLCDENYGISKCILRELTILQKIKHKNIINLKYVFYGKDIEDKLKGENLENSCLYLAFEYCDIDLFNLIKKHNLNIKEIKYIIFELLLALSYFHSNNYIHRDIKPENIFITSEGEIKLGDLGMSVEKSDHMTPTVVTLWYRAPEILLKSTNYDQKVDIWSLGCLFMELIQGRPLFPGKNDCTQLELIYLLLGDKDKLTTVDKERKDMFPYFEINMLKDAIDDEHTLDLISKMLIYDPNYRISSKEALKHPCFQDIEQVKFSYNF
Calcium-dependent protein kinase 1 (Plasmodium falciparum (isolate 3D7)), sequence (P62344 whole entry, looked up): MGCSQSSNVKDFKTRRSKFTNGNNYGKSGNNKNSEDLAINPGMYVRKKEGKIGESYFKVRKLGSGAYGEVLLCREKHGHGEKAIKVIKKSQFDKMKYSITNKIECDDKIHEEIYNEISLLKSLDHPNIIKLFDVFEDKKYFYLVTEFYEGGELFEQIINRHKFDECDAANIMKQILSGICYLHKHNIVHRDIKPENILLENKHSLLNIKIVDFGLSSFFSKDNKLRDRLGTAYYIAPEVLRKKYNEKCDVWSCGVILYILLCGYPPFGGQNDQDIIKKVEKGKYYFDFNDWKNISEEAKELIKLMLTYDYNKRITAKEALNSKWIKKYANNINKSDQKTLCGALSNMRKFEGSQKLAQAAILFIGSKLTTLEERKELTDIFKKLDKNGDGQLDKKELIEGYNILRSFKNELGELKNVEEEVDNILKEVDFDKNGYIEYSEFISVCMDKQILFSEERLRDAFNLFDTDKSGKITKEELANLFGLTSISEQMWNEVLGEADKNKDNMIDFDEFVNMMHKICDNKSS

Row | SMILES | growth inhibition [1] | inhibition [2] | inhibition [3] [%] | growth inhibition [4] | outcome [5] | outcome [6] | outcome [7] | outcome [8]
1 | OC(CNc1ccnc(Nc2cccc(Cl)c2)n1)c1ccccc1C(F)(F)F (stereo not given) | 36% | 40% | 0 | 95% (active) | inactive | inactive | inactive | inactive
2 | COc1cc2nc(N3CCC(CNC(=O)c4ccc(-c5ccc(C(=O)N(C)C)cc5)cc4)CC3)nc(N)c2cc1OC | 89% (active) | 20% | 0 | 101% (active) | inactive | inactive | inactive | inactive
3 | COc1cc(C2Nc3ccc4ccccc4c3C3=C2C(=O)CC(C)(C)C3)ccc1Oc1ccc([N+](=O)[O-])cc1C#N (stereo not given) | 94% (active) | 8% | -1 | 99% (active) | inactive | inactive | inactive | inactive
4 | CCc1ccc(C2CCN(CCCCNC(=O)c3ccc(NC(=O)c4ccc(Cl)cc4)cc3)CC2)c(OCC(=O)OC)c1 | 12% | 32% | 6 | 95% (active) | inactive | inactive | inactive | inactive
5 | COc1ccc(NC(=O)[C@H](CC(C)C)Nc2cc(C)nc(NCCc3ccccc3OC)n2)cc1 | 68% (active) | 9% | -3 | 99% (active) | inactive | inactive | inactive | inactive
6 | O=c1cc(NCCC(CNCc2cc3ccccc3o2)NCc2cc(Br)cc(Br)c2)[nH]c2ccccc12 (stereo not given) | 94% (active) | 6% | 2 | 100% (active) | inactive | inactive | inactive | inactive
7 | CCN(CC)c1ccc(C(c2ccc(N(CC)CC)cc2)c2ccc([N+](=O)[O-])cc2)cc1 | 63% (active) | 20% | 0 | 82% (active) | inactive | inactive | inactive | inactive
8 | c1ccc(COc2ccc(Cn3ccc(-c4ccc(-n5ccnc5)cc4)n3)cc2)cc1 (tested in a mixture with another compound) | 67% (active) | 2% | -1 | 94% (active) | inactive | inactive | inactive | inactive
9 | CCC(C)NS(=O)(=O)c1ccc2nc(Nc3ccc(C)c(Cl)c3)n(C(C)C(C)C)c2c1 (stereo not given) | 98% (active) | 22% | 1 | 98% (active) | inactive | inactive | inactive | inactive
10 | c1ccc(Oc2ccc(Nc3ccnc4cc(-c5csc(CNCCN6CCOCC6)n5)ccc34)cc2)cc1 | 99% (active) | -1% | 0 | 101% (active) | inactive | inactive | inactive | inactive
11 | Cc1[nH]nc2ccc(-c3ccc4nccc(N5CCC(N)CC5)c4c3)cc12 | 100% (active) | 67% (active) | -3 | 101% (active) | inactive | inactive | inactive | inactive
12 | C=Cc1ccc(-c2c(C)[nH]c(C)c(Br)c2=O)cc1 | 96% (active) | -2% | -3 | 98% (active) | inactive | inactive | inactive | inactive
13 | CC(=O)N1N=C(c2ccc(F)cc2)Sc2c1nc(-c1ccccc1)n2C(C)=O | 67% (active) | -11% | -1 | 99% (active) | inactive | inactive | inactive | inactive
14 | Oc1cccc(Nc2ccnc3cc(-c4cc5ccccc5o4)ccc23)c1 | 71% (active) | 9% | -1 | 102% (active) | inactive | inactive | inactive | inactive
15 | CN(C)CCCNCc1ccc(-c2ccc(CNCCc3ccccc3)cc2)cc1 | 87% (active) | 61% (active) | 0 | 100% (active) | inactive | inactive | inactive | inactive
16 | COc1cccc(Nc2nnc(SCC(=O)NNC(=O)c3ccccn3)s2)c1 | 95% (active) | 52% (active) | -1 | 99% (active) | inactive | inactive | inactive | inactive
17 | Cc1ccccc1C1CCN(C2CCC(NC(=O)c3cc(-c4ccc(Cl)cc4)cs3)CC2)CC1 (stereo not given) | 100% (active) | 99% (active) | -2 | 101% (active) | inactive | inactive | inactive | inactive
18 | O=C(O)C1Cc2c([nH]c3ccccc23)C(c2ccc(Cl)cc2Cl)N1 (stereo not given) | 100% (active) | 7% | 0 | 91% (active) | inactive | inactive | inactive | inactive
19 | O=C(CN1CCN(S(=O)(=O)C=Cc2ccccc2)CC1)Nc1cc(C(F)(F)F)ccc1Cl | 63% (active) | 23% | 5 | 96% (active) | inactive | inactive | inactive | inactive
20 | Cc1nn(CC(C)C)c2sc(C(=O)Nc3nc(-c4ccccn4)cs3)cc12 | 67% (active) | 29% | 1 | 96% (active) | inactive | inactive | inactive | inactive

Row | SMILES | growth inhibition [1] | inhibition [2] | inhibition [3] [%] | growth inhibition [4] | outcome [5] | outcome [6] | outcome [7] | outcome [8]
21 | CN1CCN(CCCN(Cc2csc(-c3ccc(CNCc4ccccc4)cc3)n2)C(=O)Nc2ccc3ccccc3c2)CC1 | 63% (active) | 12% | 3 | 94% (active) | inactive | inactive | inactive | inactive
22 | Cc1cccc2[nH]c(=O)c([N+](=O)[O-])c(O)c12 | -2% | -2% | -2 | 95% (active) | inactive | inactive | inactive | inactive
23 | CCCOc1ccc(NC(=O)c2cccs2)cc1Cl | 86% (active) | 1% | -4 | 88% (active) | inactive | inactive | inactive | inactive
24 | CCN1CCC(N2CCC(C(=O)Nc3cccc(-c4cccc(Cl)c4)c3)CC2)CC1 | 82% (active) | 54% (active) | -1 | 91% (active) | inactive | inactive | inactive | inactive
25 | COc1cccc(-c2ccc(O)c(CNCCc3cccc(F)c3)c2)n1 | 67% (active) | -14% | 0 | 96% (active) | inactive | inactive | inactive | inactive
26 | COc1ccc(NC(=O)[C@H](Cc2ccccc2)Nc2cc(C)nc(NCCc3ccccc3OC)n2)cc1 | 83% (active) | 10% | 3 | 100% (active) | inactive | inactive | inactive | inactive
27 | O=C(/C=C/c1ccc([N+](=O)[O-])cc1)N1CCC(NS(=O)(=O)c2cccc(C(F)(F)F)c2)CC1 | 8% | -2% | -1 | 94% (active) | inactive | inactive | inactive | inactive
28 | COc1cc(NC(=O)/C=C/c2ccccc2Cl)cc(OCCN2CCC(O)(c3ccccc3)CC2)c1 | 46% | 48% | -1 | 102% (active) | inactive | inactive | inactive | inactive
29 | O=c1cc(NCCCNCc2cc(C(F)(F)F)ccc2Cl)[nH]c2ccccc12 | 20% | 25% | -2 | 90% (active) | inactive | inactive | inactive | inactive
30 | Cc1ccc(N2C(=O)C3C(C2=O)[C@]2(c4ccccc4)C(=O)[C@@]3(c3ccccc3)C(c3ccccc3)=C2c2ccccc2)c(C)c1 (stereo not given in full) | 96% (active) | 3% | 6 | 96% (active) | inactive | inactive | inactive | inactive
31 | COc1cccc(CNc2ncc(-c3ccsc3)c(-c3nccs3)n2)c1 | 82% (active) | 9% | 3 | 89% (active) | inactive | inactive | inactive | inactive
32 | COc1ccc(-c2csc(N(CCCN(C)C)C(=O)c3cc4c(C)nn(-c5ccccc5)c4s3)n2)cc1 | 16% | 100% (active) | -2 | 102% (active) | inactive | inactive | inactive | inactive
33 | C#CCCC(=O)Nc1cccc(-c2cccc(-c3nc4c(C)cccc4[nH]3)c2)c1 | 29% | 30% | -3 | 97% (active) | inactive | inactive | inactive | inactive
34 | O=C(C=CC(=O)N1CCCCC1)NCc1ccccc1 | -3% | 6% | -2 | 100% (active) | inactive | inactive | inactive | inactive
35 | O=C(NC1CCN(Cc2ccccc2)CC1)c1cccc(Nc2nc(-c3ccccc3)cs2)c1 | 3% | 70% (active) | 3 | 84% (active) | inactive | inactive | inactive | inactive
36 | COc1ccc(-c2cccc(NC(=O)c3cccc(Cl)c3)c2)cc1CN1CCCN(C)CC1 | 99% (active) | 20% | 6 | 101% (active) | inactive | inactive | inactive | inactive
37 | CCOC(=O)c1cn(CC)c2cc(OCc3ccccc3)ccc2c1=O | 96% (active) | 2% | 2 | 97% (active) | inactive | inactive | inactive | inactive
38 | Cc1nc(N)nc(N)c1-c1ccc2ccccc2c1 | 2% | 60% (active) | 6 | 97% (active) | inactive | inactive | inactive | inactive
39 | Cc1ccc(O)c(CN2CCCC(COC(c3ccc(F)cc3)c3ccc(F)cc3)C2)c1 (stereo not given) | 98% (active) | 19% | 0 | 98% (active) | inactive | inactive | inactive | inactive
40 | Cc1c(Cl)ccc2c(C(=O)Nc3ccncc3)cc(-c3cccnc3)nc12 | 83% (active) | 16% | -3 | 99% (active) | inactive | inactive | inactive | inactive
